The test system of the test is H1299. The experiment in a line: difference in mean normalized H2B-mRuby nuclear fluorescence intensity relative to DMSO control (normalized intensity difference (DMSO = 0)); higher = stronger increase in transgene reporter fluorescence. The settings on record: 24 h. Here is the method: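 Cancer cell lines stably expressing H2B-mRuby2 from a lentiviral PGK promoter were treated with each drug for 24 h and imaged on a Leica DMI8 (ex 541-551 / em 565-605 nm). Nuclei were segmented in CellProfiler. The value is the difference in mean per-nucleus normalized H2B-mRuby intensity versus DMSO-treated cells (about 3 repeats x 4 fields). Doxorubicin is itself fluorescent. Dasatinib is in nM.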

The text below walks through data of the supplement of paper PMC11026393.

Structures are written as SMILES.

Turning to `Cc1sc2c(c1C)C(c1ccc(Cl)cc1)=N[C@@H](CC(=O)OC(C)(C)C)c1nnc(C)n1-2` (concentration unit: uM), the difference reads like this: (concentration: 0.1) 0.176; (concentration: 0.5) 0.367; (concentration: 1) 0.441; (concentration: 5) 0.532; (concentration: 10) 0.625.
With `CN[C@@H]1C[C@H]2O[C@@](C)([C@@H]1OC)n1c3ccccc3c3c4c(c5c6ccccc6n2c5c31)C(=O)NC4` (concentration unit: nM), the difference was -0.113 (concentration: 5); -0.185 (concentration: 10); -0.17 (concentration: 25); 0.0873 (concentration: 100); 0.138 (concentration: 500).
